Activity calls are given as the source filed them. A call without a number means that no potency is given here. The call rests on the fitted dose curve; in most records, active means well fitted curve in the direction sought with a large enough effect in the repeat runs; inconclusive means weak or mixed curves; inactive means flat fitted curve, though single readings scatter.

The nature of one assay: qHTS assay to test for compound auto fluorescence at 590 nm (red) in HepG2 cells (AID 720674). As to conditions: HepG2 autofluorescence, red 540/590 nm, 1 h; series mostly up to 91.3 µM. An outline of the steps:
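Intrinsic compound fluorescence in the red window (Ex/Em 540/590 nm) is measured in attached HepG2 cells exposed for 1 hr, DMSO vehicle as baseline, benchmarked to Rose Bengal sodium.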
Background: Quantitative high-throughput screening tests each substance at several concentrations.
Consider `CCCCCCCC/C=C/CCCCCCCC1=NCCN1CCO`, for which the Potency result is “inactive”.
Still for that read-out and setting: under `Oc1ccc2cc(SSc3ccc4cc(O)ccc4c3)ccc2c1` stands “inactive”.
Still for that read-out and setting: under `Cc1c(C)c2c(c(C)c1OC(=O)CCC(=O)O)CC[C@@](C)(CCC[C@H](C)CCC[C@H](C)CCCC(C)C)O2` stands “inactive”; under `O=C1c2c(O)ccc(Nc3ccc(CCO)cc3)c2C(=O)c2c([N+](=O)[O-])ccc(O)c21`, “inactive”.
On the same count and under the same terms, under `c1cc(C(c2ccc(OCC3CO3)cc2)c2ccc(OCC3CO3)cc2)ccc1OCC1CO1` (configuration not stated) stands “inactive”; under `O=C(c1ccc(F)cc1)C1CCN(CCn2c(=O)[nH]c3ccccc3c2=O)CC1`, “inactive”.
For `Cc1cccc(CN2CCN(C(c3ccccc3)c3ccc(Cl)cc3)CC2)c1` (configuration not stated), the fluorescence, relative to Rose Bengal was -0.676% [at 18.6 µM] (inactive).
With `CCCN(CCC)c1c([N+](=O)[O-])cc(C(F)(F)F)c(N)c1[N+](=O)[O-]`, the Potency result is “inactive”.
Regarding `OCCN1CCN(CC/C=C2/c3ccccc3Sc3ccc(C(F)(F)F)cc32)CC1`, the Potency result was “inactive”.

The next assay is described as follows: qHTS assay to test for compound auto fluorescence at 535 nm (green) in HepG2 cells (AID 720675). Further: potency means the concentration at half of the fitted maximal effect. As to conditions: green autofluorescence 485/535 nm, 1 h; series mostly up to 91.3 µM.
For the compound `C[C@@H](NCCCc1cccc(C(F)(F)F)c1)c1cccc2ccccc12`, the Potency entry was “inactive”.
Same read-out and setting: then `CSc1ccc(/C=C2/C(C)=C(CC(=O)O)c3cc(F)ccc32)cc1`, with “inactive”; and `CN(C)C(=O)C1(N2CCCCC2)CCN(CC[C@@]2(c3ccc(Cl)c(Cl)c3)CN(C(=O)c3ccccc3)CCO2)CC1`, with “inactive”; and `Nc1ccc(N)c2ccccc12`, with 8.91 µM (active).
Still for that read-out and setting: then `CCOC(=O)O[C@]1(C(=O)OCCl)CC[C@H]2[C@@H]3CCC4=CC(=O)C=C[C@]4(C)[C@H]3[C@@H](O)C[C@@]21C`, with “inactive”; and `CCCCCCCC/C=C\CCCCCCCCOCCO`, with “inactive”.
As to `CCCCCCCCCOC(=O)c1ccc(O)cc1`, the Potency entry is “inactive”.
The same measure, in the same setting: under `CCCCCCOC(=O)c1ccc(O)cc1` stands “inactive”.
Still for that read-out and setting: under `NC(=NCCCCCCN=C(N)/N=C(\N)Nc1ccc(Cl)cc1)/N=C(\N)Nc1ccc(Cl)cc1` stands “inactive”; under `CC(C)C(C)(C)C(C)(C)C(C)(C)S`, “inactive”.
Still for that read-out and setting: under `Oc1ccc(C2(c3ccc(O)cc3)CC3CC2C2CCCC32)cc1` (configuration not stated) stands “inactive”; under `Cc1onc(-c2c(Cl)cccc2Cl)c1C(=O)N[C@@H]1C(=O)N2[C@@H]1SC(C)(C)[C@@H]2C(=O)O`, “inactive”.
For `NNc1nc(-c2ccc(N)cc2)cs1`, the Potency entry was “inactive”.
The same measure, in the same setting: under `CC/C(=C(\c1ccc(O)cc1)c1ccc(OCCN(C)C)cc1)c1ccccc1` stands “inactive”.
On the same count and under the same terms, then `CCOc1nc2cccc(C(=O)OC(C)OC(=O)OC3CCCCC3)c2n1Cc1ccc(-c2ccccc2-c2nn[nH]n2)cc1` (configuration not stated), with “inactive”; and `CCC(C)Nc1ccc(NC(C)CC)cc1` (configuration not stated), with “inactive”; and `CC1(C)CCC(C)(C)c2cc(C(=O)Nc3ccc(C(=O)O)cc3)ccc21`, with “inactive”.
For `CCCCCCC[N+](CC)(CC)CCCCc1ccc(Cl)cc1`, the fluorescence, % of fluorescein control was -0.0059% [at 18.6 µM] (inactive).
`Fc1ccc([C@@H]2CCNC[C@H]2COc2ccc3c(c2)OCO3)cc1`: the Potency entry is “inactive”.
The same measure, in the same setting: under `CCCCC(CC)CN=C(N)NC(N)=NCCCCCCN=C(N)NC(N)=NCC(CC)CCCC` (configuration not stated) stands “inactive”; under `Cc1cc(CCN2CCN(c3nsc4ccccc34)CC2)cc2c1NC(=O)CC2(C)C`, “inactive”.
For `CCCCCCCCCCCCc1ccc(O)cc1`, the Potency entry is “inactive”.
On the same count and under the same terms, then `O=C(Nc1cccc([N+](=O)[O-])c1)c1cc2ccccc2cc1O`, with “inactive”; and `Fc1ccc(C(c2ccc(F)cc2)N2CCN(C/C=C/c3ccccc3)CC2)cc1`, with “inactive”.
On the same count and under the same terms, then `CCCC(c1cc(C(C)(C)C)c(O)cc1C)c1cc(C(C)(C)C)c(O)cc1C`, with “inactive”.
On to `Clc1ccccc1C(c1ccccc1)(c1ccccc1)n1ccnc1`, for which the Potency result is “inactive”.
On the same count and under the same terms, under `O=C(Oc1cccc2cccnc12)c1ccccc1` stands “inactive”; under `O=C1CCCCCN1SSN1CCCCCC1=O`, “inactive”.
The same measure, in the same setting: then `Cc1ccc(O)c(C(C)(C)C)c1`, with “inactive”; and `CCCCCCCCNC(C)C(O)c1ccc(SC(C)C)cc1` (configuration not stated), with “inactive”; and `CCCCCCCC/C=C/CCCCCCCC1=NCCN1CCO`, with “inactive”.
Still for that read-out and setting: under `Oc1ccc2cc(SSc3ccc4cc(O)ccc4c3)ccc2c1` stands “inactive”; under `Cc1c(C)c2c(c(C)c1OC(=O)CCC(=O)O)CC[C@@](C)(CCC[C@H](C)CCC[C@H](C)CCCC(C)C)O2`, “inactive”.
Turning to `O=C1c2c(O)ccc(Nc3ccc(CCO)cc3)c2C(=O)c2c([N+](=O)[O-])ccc(O)c21`, the Potency entry was “inactive”.
Still for that read-out and setting: then `c1cc(C(c2ccc(OCC3CO3)cc2)c2ccc(OCC3CO3)cc2)ccc1OCC1CO1` (configuration not stated), with “inactive”.
Same read-out and setting: then `O=C(c1ccc(F)cc1)C1CCN(CCn2c(=O)[nH]c3ccccc3c2=O)CC1`, with “inactive”.
In the case of `Cc1cccc(CN2CCN(C(c3ccccc3)c3ccc(Cl)cc3)CC2)c1` (configuration not stated), the fluorescence, % of fluorescein control is 0.0228% [at 18.6 µM] (inactive).
For the compound `CCCN(CCC)c1c([N+](=O)[O-])cc(C(F)(F)F)c(N)c1[N+](=O)[O-]`, the Potency entry is “inactive”.
On the same count and under the same terms, then `OCCN1CCN(CC/C=C2/c3ccccc3Sc3ccc(C(F)(F)F)cc32)CC1`, with “inactive”.

A short description of another assay: qHTS assay to test for compound auto fluorescence at 460 nm (blue) in HEK293 cells (AID 720678). As to conditions: blue autofluorescence 405/460 nm; series mostly up to 91.3 µM. The method, boiled down: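 Blue-channel (Ex/Em 405/460 nm) intensity measured in HEK293 cultures after overnight compound exposure at 37C; signal expressed relative to triamterene. Cells plated 2,000 per well in 10% dialyzed FBS medium and allowed 4-5 hr to attach.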
In the case of `C[C@@H](NCCCc1cccc(C(F)(F)F)c1)c1cccc2ccccc12`, the Potency entry was “inactive”.
On to `CSc1ccc(/C=C2/C(C)=C(CC(=O)O)c3cc(F)ccc32)cc1`, for which the Potency result is “inactive”.
On the same count and under the same terms, under `CN(C)C(=O)C1(N2CCCCC2)CCN(CC[C@@]2(c3ccc(Cl)c(Cl)c3)CN(C(=O)c3ccccc3)CCO2)CC1` stands “inactive”; under `Nc1ccc(N)c2ccccc12`, “inactive”.
The same measure, in the same setting: then `CCOC(=O)O[C@]1(C(=O)OCCl)CC[C@H]2[C@@H]3CCC4=CC(=O)C=C[C@]4(C)[C@H]3[C@@H](O)C[C@@]21C`, with “inactive”; and `CCCCCCCC/C=C\CCCCCCCCOCCO`, with “inactive”.
Still for that read-out and setting: then `CCCCCCCCCOC(=O)c1ccc(O)cc1`, with “inactive”.
`CCCCCCOC(=O)c1ccc(O)cc1`: the Potency entry is “inactive”.
Same read-out and setting: under `NC(=NCCCCCCN=C(N)/N=C(\N)Nc1ccc(Cl)cc1)/N=C(\N)Nc1ccc(Cl)cc1` stands “inactive”.
Same read-out and setting: then `CC(C)C(C)(C)C(C)(C)C(C)(C)S`, with “inactive”; and `Oc1ccc(C2(c3ccc(O)cc3)CC3CC2C2CCCC32)cc1` (configuration not stated), with “inactive”; and `Cc1onc(-c2c(Cl)cccc2Cl)c1C(=O)N[C@@H]1C(=O)N2[C@@H]1SC(C)(C)[C@@H]2C(=O)O`, with “inactive”.
For the compound `NNc1nc(-c2ccc(N)cc2)cs1`, the Potency entry is “inactive”.
On the same count and under the same terms, then `CC/C(=C(\c1ccc(O)cc1)c1ccc(OCCN(C)C)cc1)c1ccccc1`, with “inactive”.
For `CCOc1nc2cccc(C(=O)OC(C)OC(=O)OC3CCCCC3)c2n1Cc1ccc(-c2ccccc2-c2nn[nH]n2)cc1` (configuration not stated), the Potency entry was “inactive”.
Same read-out and setting: then `CCC(C)Nc1ccc(NC(C)CC)cc1` (configuration not stated), with “inactive”.
The same measure, in the same setting: then `CC1(C)CCC(C)(C)c2cc(C(=O)Nc3ccc(C(=O)O)cc3)ccc21`, with “inactive”.
`CCCCCCC[N+](CC)(CC)CCCCc1ccc(Cl)cc1`: the fluorescence, % of triamterene is 0.0756% [at 18.6 µM] (inactive).
`Fc1ccc([C@@H]2CCNC[C@H]2COc2ccc3c(c2)OCO3)cc1`: the Potency entry is “inactive”.
Turning to `CCCCC(CC)CN=C(N)NC(N)=NCCCCCCN=C(N)NC(N)=NCC(CC)CCCC` (configuration not stated), the Potency entry was “inactive”.
Same read-out and setting: under `Cc1cc(CCN2CCN(c3nsc4ccccc34)CC2)cc2c1NC(=O)CC2(C)C` stands “inactive”; under `CCCCCCCCCCCCc1ccc(O)cc1`, “inactive”.
Still for that read-out and setting: then `O=C(Nc1cccc([N+](=O)[O-])c1)c1cc2ccccc2cc1O`, with “inactive”.
Same read-out and setting: then `Fc1ccc(C(c2ccc(F)cc2)N2CCN(C/C=C/c3ccccc3)CC2)cc1`, with “inactive”.
With `CCCC(c1cc(C(C)(C)C)c(O)cc1C)c1cc(C(C)(C)C)c(O)cc1C`, the Potency result was “inactive”.
On to `Clc1ccccc1C(c1ccccc1)(c1ccccc1)n1ccnc1`, for which the Potency result is “inactive”.
Consider `O=C(Oc1cccc2cccnc12)c1ccccc1`, for which the Potency result was “inactive”.
With `O=C1CCCCCN1SSN1CCCCCC1=O`, the Potency entry was “inactive”.
On the same count and under the same terms, under `Cc1ccc(O)c(C(C)(C)C)c1` stands “inactive”; under `CCCCCCCCNC(C)C(O)c1ccc(SC(C)C)cc1` (configuration not stated), “inactive”; under `CCCCCCCC/C=C/CCCCCCCC1=NCCN1CCO`, “inactive”.
The same measure, in the same setting: then `Oc1ccc2cc(SSc3ccc4cc(O)ccc4c3)ccc2c1`, with “inactive”; and `Cc1c(C)c2c(c(C)c1OC(=O)CCC(=O)O)CC[C@@](C)(CCC[C@H](C)CCC[C@H](C)CCCC(C)C)O2`, with “inactive”; and `O=C1c2c(O)ccc(Nc3ccc(CCO)cc3)c2C(=O)c2c([N+](=O)[O-])ccc(O)c21`, with “inactive”.
For `c1cc(C(c2ccc(OCC3CO3)cc2)c2ccc(OCC3CO3)cc2)ccc1OCC1CO1` (configuration not stated), the Potency entry is “inactive”.
Still for that read-out and setting: then `O=C(c1ccc(F)cc1)C1CCN(CCn2c(=O)[nH]c3ccccc3c2=O)CC1`, with “inactive”.
As for `Cc1cccc(CN2CCN(C(c3ccccc3)c3ccc(Cl)cc3)CC2)c1` (configuration not stated), the fluorescence, % of triamterene was 0.0825% [at 18.6 µM] (inactive).
Turning to `CCCN(CCC)c1c([N+](=O)[O-])cc(C(F)(F)F)c(N)c1[N+](=O)[O-]`, the Potency entry was “inactive”.
On the same count and under the same terms, then `OCCN1CCN(CC/C=C2/c3ccccc3Sc3ccc(C(F)(F)F)cc32)CC1`, with “inactive”.

The values above are taken from PubChem BioAssay (Tox21).
